{
  "source": "PubChem BioAssay (NCATS)",
  "key": {"[1]": {"conditions": "Ebola virus entry assay, green channel fluorescence"}, "[2]": {"conditions": "Ebola virus entry assay, reporter ratio channel; Channel type: primary"}, "[3]": {"conditions": "Ebola virus entry assay, blue channel (ratio component)"}, "[4]": {"assay": "qHTS assay for cell viability of HEK293 cells (AID 743288; active means well fitted cell-killing curve with a large enough effect; further: nearly all actives have a fitted effect of over 50% in size)", "conditions": "ATP luminescence (CellTiter-Glo), 18 h; max response: stronger effect = lower value", "in_short": "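Quantitative high-throughput screen: compounds were pinned onto parental HEK293 cells (2,000 per well) after a minimum 5 h settling at 37 C, incubated 18 h at 37 C, and intracellular ATP measured by luciferase luminescence.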"}, "[5]": {"assay": "qHTS assay for cell viability of the p53RE-bla HCT-116 cell line (AID 743292; active means well fitted cell-killing curve with a large enough effect; further: nearly all actives have a fitted effect of over 55% in size)", "conditions": "p53RE-bla HCT-116 viability, ATP luminescence, 16 h; series mostly up to 95 µM", "in_short": "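After plating at 4,000 cells per well and a 5 h rest at 37 C, HCT-116 cells carrying p53RE-bla received test chemicals in DMSO. Sixteen hours later at 37 C, CellTiter-Glo was added and luminescence recorded following 30 min at room temperature.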"}, "[6]": {"assay": "Immunotoxin (HA22) sensitization/mitigation study. Vehicle arm (PBS) (AID 1159510); further: potency means the concentration at half of the fitted maximal effect", "conditions": "cancer cells viability with PBS vehicle (HA22 study); series mostly up to 46.1 µM"}},
  "note": "A number with no mark means an inactive call. Records with an inconclusive call do not appear. A call without a number means that no potency is given here. For some of these results: Results with a measured potency or affinity are listed apart. Calls of active or inactive are those of the source. Unless noted, how the calls were made is not given here.",
  "data": [
    {"smiles": "COc1ccc2cc(CCC(C)=O)ccc2c1", "values": [
      {"measurement": "outcome", "setting": "[1]", "value": "inactive"},
      {"measurement": "outcome", "setting": "[2]", "value": "inactive"},
      {"measurement": "outcome", "setting": "[3]", "value": "inactive"}
    ]},
    {"smiles": "Cc1cc(-c2ccccc2)nnc1NCCN1CCOCC1", "values": [
      {"measurement": "outcome", "setting": "[1]", "value": "inactive"},
      {"measurement": "outcome", "setting": "[2]", "value": "inactive"},
      {"measurement": "outcome", "setting": "[3]", "value": "inactive"}
    ]},
    {"smiles": "[Cl][In]([Cl])[Cl]", "values": [
      {"measurement": "outcome", "setting": "[1]", "value": "inactive"}
    ]},
    {"smiles": "CCCCCCCCCCC(CO)CCCCCCCC", "note": "(configuration not stated)", "values": [
      {"measurement": "outcome", "setting": "[1]", "value": "inactive"},
      {"measurement": "outcome", "setting": "[2]", "value": "inactive"},
      {"measurement": "outcome", "setting": "[3]", "value": "inactive"}
    ]},
    {"smiles": "C[C@]12C[C@H](O)[C@H]3[C@@H](CCC4=CC(=O)CC[C@@]43C)[C@@H]1CC[C@@H]2C(=O)CO", "values": [
      {"measurement": "outcome", "setting": "[1]", "value": "inactive"},
      {"measurement": "outcome", "setting": "[2]", "value": "inactive"},
      {"measurement": "outcome", "setting": "[3]", "value": "inactive"}
    ]},
    {"smiles": "O=[N+]([O-])c1c2ccccc2cc2ccccc12", "values": [
      {"measurement": "max response", "setting": "[4]", "value": -0.948, "unit": "%"},
      {"measurement": "Potency", "setting": "[5]", "value": "inactive"},
      {"measurement": "outcome", "setting": "[1]", "value": "inactive"},
      {"measurement": "outcome", "setting": "[2]", "value": "inactive"},
      {"measurement": "outcome", "setting": "[3]", "value": "inactive"}
    ]},
    {"smiles": "NC(=O)C1CCCc2c1[nH]c1ccc(Cl)cc21", "note": "(configuration not stated)", "values": [
      {"measurement": "Potency", "setting": "[6]", "value": "inactive"}
    ]},
    {"smiles": "O=C(O)c1ccccc1O", "values": [
      {"measurement": "outcome", "setting": "[2]", "value": "inactive"},
      {"measurement": "outcome", "setting": "[3]", "value": "inactive"}
    ]},
    {"smiles": "O=C(c1ccc(Nc2nccc(-c3cc4ccccc4s3)n2)cc1)N1CCC(N2CCCC2)CC1", "values": [
      {"measurement": "Potency", "setting": "[6]", "value": "16.6 µM (active)"}
    ]}
  ]
}
